Test results from PubChem BioAssay AID1159580 (chemical genetic matrix, 2015).
Among all 5,500 compounds or so, about 2,000 (36%) were called active. Another 18% or so got no clear call; they are omitted. Cut-off read from the data, not from the text of the source: active = normalized growth mostly below about 0.91 (no sharp cut-off); inconclusive = no clear call, values can overlap the other calls; inactive = mostly above about 0.92. The list shows a part of the results.

Test: chemical genetic growth profiling, strain panel (AID 1159580);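 note: tested at 20 µM; growth read once vehicle control cultures reached saturation at 30 °C; 1 = growth at the plate median or of vehicle wells; lower values mean less growth of the strain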
Settings: S. cerevisiae deletion strains, growth OD

Measured: normalized growth

CC12CCC(O)CC1CCc1ccccc12 (configuration not stated)
inactive: locus YAL021C, strain ccr4, stronger effect = lower value 0.993 | locus YAL026C, strain drs2, stronger effect = lower value 0.972 | locus YAL030W, strain snc1, stronger effect = lower value 0.982 | locus YBL061C, strain skt5, stronger effect = lower value 0.967 | locus YBR009C, strain hhf1, stronger effect = lower value 0.932 | locus YBR023C, strain chs3, stronger effect = lower value 0.967 | locus YBR171W, strain sec66, stronger effect = lower value 0.938 | locus YBR231C, strain swc5, stronger effect = lower value 0.998 | locus YBR279W, strain paf1, stronger effect = lower value 0.981 | locus YCL011C, strain gbp2, stronger effect = lower value 0.981 | locus YCL016C, strain dcc1, stronger effect = lower value 0.977 | locus YCL061C, strain MRC1, stronger effect = lower value 0.967 | locus YCL069W, strain vba3, stronger effect = lower value 0.974 | locus YCR088W, strain abp1, stronger effect = lower value 0.978 | locus YDL005C, strain med2, stronger effect = lower value 0.97 | locus YDL040C, strain nat1, stronger effect = lower value 0.979 | locus YDR001C, strain nth1, stronger effect = lower value 0.971 | locus YDR069C, strain doa4, stronger effect = lower value 0.984 | locus YDR137W, strain rgp1, stronger effect = lower value 0.871 | locus YDR159W, strain sac3, stronger effect = lower value 0.936 | locus YDR195W, strain ref2 1 | locus YDR297W, strain sur2, stronger effect = lower value 0.971 | locus YDR334W, strain swr1, stronger effect = lower value 0.989 | locus YDR335W, strain msn5, stronger effect = lower value 0.972 | locus YEL003W, strain gim4, stronger effect = lower value 0.96 | locus YEL037C, strain rad23, stronger effect = lower value 0.98 | locus YEL061C, strain CIN8 (second series), stronger effect = lower value 0.964 | locus YER015W, strain faa2, stronger effect = lower value 0.983 | locus YER016W, strain bim1, stronger effect = lower value 0.969 | locus YER111C, strain swi4, stronger effect = lower value 0.96 | locus YER155C, strain BEM2 (second series), stronger effect = lower value 0.944 | locus YFR010W, strain ubp6, stronger effect = lower value 0.979 | locus YGL167C, strain pmr1, stronger effect = lower value 0.962 | locus YGL173C, strain kem1, stronger effect = lower value 0.957 | locus YGL227W, strain vid30, stronger effect = lower value 0.961 | locus YGL240W, strain doc1, stronger effect = lower value 0.901 | locus YGL253W, strain hxk2, stronger effect = lower value 0.969 | locus YHR013C, strain ard1, stronger effect = lower value 0.974 | locus YHR027C, strain rpn1, stronger effect = lower value 0.991 | locus YHR142W, strain chs7, stronger effect = lower value 0.973 | locus YJL092W, strain hpr5, stronger effect = lower value 0.983 | locus YJL095W, strain BCK1 (second series), stronger effect = lower value 0.99 | locus YJL115W, strain asf1, stronger effect = lower value 0.977 | locus YJL129C, strain trk1, stronger effect = lower value 0.92 | locus YJL154C, strain vps35, stronger effect = lower value 0.99 | locus YJL164C, strain tpk1, stronger effect = lower value 0.968 | locus YJL166W, strain qcr8, stronger effect = lower value 0.946 | locus YJL187C, strain SWE1, stronger effect = lower value 0.971 | locus YKL160W, strain elf1, stronger effect = lower value 0.993 | locus YKR026C, strain gcn3, stronger effect = lower value 0.954 | locus YKR091W, strain srl3, stronger effect = lower value 0.969 | locus YLL001W, strain dnm1, stronger effect = lower value 0.991 | locus YLL026W, stronger effect = lower value 0.982 | locus YLL041C, strain sdh2, stronger effect = lower value 0.974 | locus YLR027C, strain aat2, stronger effect = lower value 0.984 | locus YLR221C, strain rsa3, stronger effect = lower value 0.98 | locus YLR258W, strain gsy2, stronger effect = lower value 0.968 | locus YLR320W, strain mms22, stronger effect = lower value 0.906 | locus YLR342W, strain FKS1, stronger effect = lower value 0.965 | locus YLR357W, strain rsc2, stronger effect = lower value 0.935 | locus YLR370C, strain arc18, stronger effect = lower value 0.969 | locus YLR384C, strain iki3, stronger effect = lower value 0.993 | locus YML120C, strain ndi1, stronger effect = lower value 0.955 | locus YMR058W, strain fet3, stronger effect = lower value 0.97 | locus YMR125W, strain sto1, stronger effect = lower value 1 | locus YMR129W, stronger effect = lower value 0.961 | locus YMR205C, strain PFK2, stronger effect = lower value 0.902 | locus YMR231W, strain pep5, stronger effect = lower value 0.988 | locus YNL071W, strain lat1, stronger effect = lower value 0.959 | locus YNL209W, strain ssb2, stronger effect = lower value 0.988 | locus YNL248C, strain rpa49, stronger effect = lower value 0.985 | locus YNL322C, strain KRE1 (second series), stronger effect = lower value 0.959 | locus YNR049C, strain mso1, stronger effect = lower value 0.971 | locus YOR001W, strain rrp6, stronger effect = lower value 0.967 | locus YOR070C, strain gyp1, stronger effect = lower value 0.973 | locus YOR080W, strain dia2, stronger effect = lower value 0.968 | locus YOR083W, strain WHI5, stronger effect = lower value 0.99 | locus YOR106W, strain vam3, stronger effect = lower value 0.966 | locus YOR265W, strain rbl2, stronger effect = lower value 0.992 | locus YOR270C, strain vph1, stronger effect = lower value 0.94 | locus YOR290C, strain snf2, stronger effect = lower value 0.898 | locus YPL051W, strain arl3, stronger effect = lower value 0.986 | locus YPL078C, strain atp4, stronger effect = lower value 0.973 | locus YPL106C, strain sse1, stronger effect = lower value 1.01 | locus YPL240C, strain hsp82, stronger effect = lower value 0.991
active: locus YDR392W, strain spt3, stronger effect = lower value 0.634 | locus YLR262C, strain YPT6 (second series), stronger effect = lower value 0.826
